# From the supplement of paper PMC8975748
# Where a name gives a salt, the structure may show the parent alone.
# Test system: Saccharomyces cerevisiae BY4741 SeMeCo community
# Experiment: z-score of subpopulation abundance vs DMSO median, subpopulation auxotrophic for HLUM; higher = larger share of this subpopulation than in DMSO controls
# Settings: 10 µM; 24 h; SM minimal medium; subpopulation (auxotrophy): HLUM
# Procedure: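 Fluorescent four-plasmid SeMeCo (self-establishing metabolically cooperating S. cerevisiae BY4741 community; plasmids pH-mRuby2, pL-mWasabi, pU-eCFP, pM-TagRFP657) was grown 24 h in minimal SM medium with each Selleck FDA-approved drug at 10 µM in 384-well plates. Cells were fixed and imaged by high-content confocal microscopy. For each auxotrophic subpopulation (and the prototroph), a z-score gives the deviation from the DMSO vehicle-control population median.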
row,Compound,z-score of subpopulation abundance
1,CN1[C@@H]2CC[C@H]1C[C@@H](OC(=O)C(CO)c1ccccc1)C2 (some centres undefined) [Atropine sulfate monohydrate],-0.85
2,COc1ccc(C=O)cc1 [p-Anisaldehyde],-0.16
3,CN(C)[C@@H]1C(=O)C(C(N)=O)=C(O)[C@@]2(O)C(=O)C3=C(O)c4c(O)cccc4[C@@](C)(O)[C@H]3C[C@@H]12 [Tetracycline HCl],-0.58
4,CCOC(=O)Nc1ccc(NCc2ccc(F)cc2)cc1N [Retigabine 2HCl],-0.39
5,CN(C)[C@@H]1C(=O)C(C(N)=O)=C(O)[C@@]2(O)C(=O)C3=C(O)c4c(O)ccc(Cl)c4[C@@](C)(O)[C@H]3C[C@@H]12 [Chlortetracycline HCl],0.32
6,CNC1CC(N)C(O)C(OC2OC(CO)C(O)C3OC4(OC(C(N)CO)C(O)C(O)C4O)OC23)C1O (centres undefined) [Hygromycin B],-0.53
7,COC(=O)C1=CCCN(C)C1 [Arecoline HBr],-0.09
8,CN1[C@@H]2CC[C@H]1C[C@@H](OC(=O)[C@H](CO)c1ccccc1)C2 [Hyoscyamine],0.62
9,CCN(CC)CCOC(=O)C(O)(c1ccccc1)c1ccccc1 [Benactyzine hydrochloride],1.13
10,CN1C(=O)COc2c(C(=O)NC3CN4CCC3CC4)cc(Cl)cc21 (centres undefined) [Azasetron HCl],0.19
11,C[CH2][Hg][S]c1ccccc1C(=O)[O-].[Na+] [Thimerosal],63.5
12,CCC1=C[C@H]2CN3CCc4c([nH]c5ccccc45)[C@](C(=O)OC)(C2)[C@H]13 [Catharanthine],-0.22
13,C#C[C@]1(O)C=C[C@H]2[C@@H]3CCC4=CC(=O)CC[C@@H]4[C@H]3CC[C@@]21CC [Gestodene],-0.58
14,CC(=O)OCC1=C(C(=O)O)N2C(=O)C(N)C2SC1 (centres undefined) [7-Aminocephalosporanic acid],-0.76
15,CCN(C)C(=O)Oc1cccc([C@H](C)N(C)C)c1 [Rivastigmine Tartrate],-0.16
16,CC(C)=CCOc1c2occc2cc2ccc(=O)oc12 [Imperatorin],0.23
17,CN(C)[C@@H]1C(=O)C(C(N)=O)=C(O)[C@@]2(O)C(=O)C3=C(O)c4c(O)cccc4[C@@](C)(O)[C@H]3[C@H](O)[C@@H]12 [Oxytetracycline (Terramycin)],0.26

row,Compound,z-score of subpopulation abundance
1,Cn1cc(C2=C(c3cn(C4CCN(Cc5ccccn5)CC4)c4ccccc34)C(=O)NC2=O)c2ccccc21,-0.35
2,Oc1cccc2cccnc12 [8-Hydroxyquinoline],0.11
3,C=CN1CCCC1=O.II [Povidone iodine],0.32
4,CCCN1C[C@H](CSC)C[C@@H]2c3cccc4[nH]cc(c34)C[C@H]21 [Pergolide Mesylate],-0.1
5,CCN1CC2(OC(=O)c3ccccc3NC(C)=O)CCC(OC)C34C1C(CC23)C1(O)CC(OC)C2CC4C1(O)C2OC (centres undefined) [Lappaconitine],-0.44
6,CC(C)N(CCC(C(N)=O)(c1ccccc1)c1ccccn1)C(C)C (centres undefined) [Disopyramide],0.82
7,NCCc1c[nH]c2ccc(O)cc12 [Serotonin HCl],0.3
8,CCN(C)C(=O)Oc1cccc([C@H](C)N(C)C)c1 [Rivastigmine],-0.15
9,CN[C@@H]1[C@@H](O)[C@@H](O[C@@H]2[C@@H](O)[C@H](O[C@H]3O[C@H](CN)CC[C@H]3N)[C@@H](N)C[C@H]2N)OC[C@]1(C)O.CN[C@@H]1[C@@H](O)[C@@H](O[C@@H]2[C@@H](O)[C@H](O[C@H]3O[C@H]([C@@H](C)N)CC[C@H]3N)[C@@H](N)C[C@H]2N)OC[C@]1(C)O.CN[C@@H]1[C@@H](O)[C@@H](O[C@@H]2[C@@H](O)[C@H](O[C@H]3O[C@H]([C@@H](C)NC)CC[C@H]3N)[C@@H](N)C[C@H]2N)OC[C@]1(C)O [Gentamicin Sulfate],0.46
10,Oc1cc(Cl)ccc1Oc1ccc(Cl)cc1Cl [Triclosan],2.06
11,C=C[C@H]1CN2CC[C@H]1C[C@H]2[C@H](O)c1ccnc2ccccc12 [Cinchonidine],0.1
12,CC(NC(C)(C)C)C(=O)c1cccc(Cl)c1 (centres undefined) [Amfebutamone (Bupropion) HCl],0.09
13,CCCCCCCCCCCCCCCC[n+]1ccccc1 [Cetylpyridinium Chloride],49.4
14,CC(C)(O)C(Cl)(Cl)Cl [Chlorobutanol],-0.06
15,O=C(O[C@H]1C[C@H]2CC[C@@H](C1)[N+]21CCCC1)C(O)(c1ccccc1)c1ccccc1 [Trospium chloride],-0.2
16,Nc1nc(N)nc(NC2CC2)n1 [Cyromazine],1.21
17,Nc1ccncc1 [4-Aminopyridine],-0.46
